About 13,000 (27%) of roughly 48,000 compounds showed an effect of 50% or more. The list shows a part of the results.
The compounds below were run on Wolbachia pipientis (assay: Anti-Wolbachia Cell-Based Screen). Details: 5 µM.
Format: functional
Design: scale not given: in the data most compounds retested in dose-response had high values
`CC(C)(C)OC(=O)NCC1CCCCN1Cc1cccnc1` (centres undefined) was tested, and the “Percent Effect” value was 4.728%. For `CC(C)(C)OC(=O)N1CSC[C@@H]1C(=O)NCc1ccc(C#N)cc1`, the “Percent Effect” value was -6.965%. In the case of `O=C(CCCNC(=O)C1CC1)Nc1cnn(-c2ccccc2Cl)c1`, the “Percent Effect” value is reported as 2.837%. In the case of `O[C@H]1[C@H](n2cc(-c3ccccc3)nn2)c2ccccc2C12CCNCC2`, the “Percent Effect” value is reported as -3.237%. With `CN(C)C[C@@H]1CN(C(=O)Cc2cccc(O)c2)C[C@@H]1CO` the “Percent Effect” value was -7.089%. `CC(=O)Nc1c(C)noc1/C=C\c1ccc(C)c(S(=O)(=O)NC2CC2)c1` was tested, and the “Percent Effect” value was 113.9%. With `COc1ccc2c(c1)CCCN2C(=O)CNCC1CN(C)CCO1` (centres undefined) the “Percent Effect” value was 15.31%. In the case of `CC(=O)N1CCN(Cc2ccc(C(F)(F)F)c(F)c2)CC(O)C1` (centres undefined), the “Percent Effect” value is reported as -15.55%. In the case of `Fc1ccc(-c2nnc(CN3CCCC3Cn3cccn3)o2)cc1` (centres undefined), the “Percent Effect” value is reported as 88.78%. In the case of `Cc1cc(C)c(Cn2cncn2)cc1CN1CCC(CN)C1` (centres undefined), the “Percent Effect” value is reported as -0.9295%. In the case of `O=C(Cc1cccs1)N1CCC2(CCCN(CC3CCOCC3)C2)C1` (centres undefined), the “Percent Effect” value is reported as -3.748%. With `CC(=O)NCCCSC1CCN(c2ccccc2Cl)C1=O` (centres undefined) the “Percent Effect” value was 1.299%. For `CCOc1nnc(CN2CCC(N(C)Cc3noc(C)n3)C2)s1` (centres undefined), the “Percent Effect” value was 5.667%. `CC(C)c1ncc(CN2CCCC2c2[nH]ncc2C(=O)N(C)C)cn1` (centres undefined) was tested, and the “Percent Effect” value was 138.1%. For `Cc1cccc(CN2CCCC2c2cncc(Nc3nncs3)n2)c1` (centres undefined), the “Percent Effect” value was 111.5%. For `Cc1ccc(NC2CCN(C(=O)Cc3ccc(C)s3)CC2)nn1`, the “Percent Effect” value was 88.11%. With `Fc1cccc(-c2nnn3c2COC(CNCc2nccs2)C3)c1.O=C(O)C(F)(F)F` (centres undefined) the “Percent Effect” value was -16.9%. For `CCN(Cc1ccccc1)C(=O)CN1CCCC(Cn2cncn2)C1` (centres undefined), the “Percent Effect” value was 3.711%. For `CCn1cc(CN2CCC(CN3CCCCC3)CC2)cc1C#N`, the “Percent Effect” value was -0.8018%. With `CC1c2ncc(CNC(=O)C3CC3)n2CCN1Cc1cnn(C)c1.O=C(O)C(F)(F)F.O=C(O)C(F)(F)F` (centres undefined) the “Percent Effect” value was -12.81%. With `CN1CCN(C)C2(CCN(Cc3ccc(C4CCCO4)s3)CC2)C1` (centres undefined) the “Percent Effect” value was -8.087%. With `Cc1nc(C2CCCN2CCOCC2CC2)no1` (centres undefined) the “Percent Effect” value was 95.01%. For `Cc1cnc2n(c1=O)C(CC(=O)NCc1cc(-c3cccs3)on1)CS2` (centres undefined), the “Percent Effect” value was -18.75%. For `CN(c1ccc(C(C)(C)C)cc1)S(=O)(=O)c1cc(C(=O)O)cs1`, the “Percent Effect” value was -4.452%. With `Cc1cc(C(=O)N2CCn3nc(C(=O)NC4CC4)cc3C2)nc(C)n1` the “Percent Effect” value was 5.79%. With `CN(C)CCNC(=O)c1cc2n(n1)CCN(C(=O)c1ccc[nH]1)C2` the “Percent Effect” value was -27.47%. `O=c1[nH]c(-c2ccncc2)ncc1-c1ccnc(NC2CCCCC2)n1` was tested, and the “Percent Effect” value was 85.21%. In the case of `Cc1csc(CNC(=O)N(C)Cc2ccc3c(c2)OCCO3)n1`, the “Percent Effect” value is reported as -8.149%. `CNc1ncc(-c2ccc(NC(=O)[C@@H]3CCCCN3)cc2)cn1` was tested, and the “Percent Effect” value was 112.9%. With `CC(=O)N1CCC(C(=O)N(CC(F)F)c2cccc(Cl)c2)CC1` the “Percent Effect” value was 3.709%. For `O=C(c1ccoc1)N1CCCN(C(=O)c2ccc(C3CCCN3)s2)CC1` (centres undefined), the “Percent Effect” value was 16.47%. With `CNC(=O)CCN(C)c1nc(-c2ccncc2)nc2c1CCNC2` the “Percent Effect” value was 97.6%. In the case of `CN(Cc1coc(-c2ccccc2)n1)CC1CCCN1c1cccnn1` (centres undefined), the “Percent Effect” value is reported as 26.49%. In the case of `Cc1cc(C)n(CC2CN(Cc3noc(C)n3)CCO2)n1` (centres undefined), the “Percent Effect” value is reported as 98.99%. `O=C(NC1CC1)c1ccc(SCc2cscn2)cc1` was tested, and the “Percent Effect” value was -37.4%. With `CCn1nc(C)c2ccn(CC(=O)NC3CCCC3)c(=O)c21` the “Percent Effect” value was -1.508%. `COc1cc2cc(C)c(SCCN3CCCC3)nc2cc1OC.Cl` was tested, and the “Percent Effect” value was 167.2%. `CCc1cc(NC2CCN(CC(N)=O)CC2)nc(N2CCCCC2)n1` was tested, and the “Percent Effect” value was 3.351%. `CCc1ncc2c(n1)CN(Cc1nc(-c3ccsc3)oc1C)CC2` was tested, and the “Percent Effect” value was 1.537%. `COc1ccc(CCC2CCCN(C(=O)CCc3cc(O)no3)C2)cc1` (centres undefined) was tested, and the “Percent Effect” value was 6.592%. For `Cc1cc(F)ccc1C(=O)N1CCN(C)C2(CCC(=O)N(C)CC2)C1` (centres undefined), the “Percent Effect” value was 91.8%. For `CNc1cc(C2CCCN2C(=O)CCc2ccccc2F)ccn1` (centres undefined), the “Percent Effect” value was 87.66%. `O=C(c1ccc[nH]1)N1CCOCC12CCCC2` was tested, and the “Percent Effect” value was 75.31%. In the case of `CCS(=O)(=O)c1ncc(CN2CCN(C)CC2)n1CCc1ccccc1`, the “Percent Effect” value is reported as 2.419%. In the case of `O=C(Nc1cccc(OCc2cccc(F)c2)c1)C1COCCO1` (centres undefined), the “Percent Effect” value is reported as -8.331%. In the case of `COCCCNC(=O)CN(C)C(=O)c1cc(C)sc1C`, the “Percent Effect” value is reported as -3.68%. With `CN1CCN(c2ncccn2)CC1C(N)=O` (centres undefined) the “Percent Effect” value was 76.51%. In the case of `c1ccc(CCN2CCCC(Cn3ccnc3)C2)cc1` (centres undefined), the “Percent Effect” value is reported as -0.01768%. With `Cc1ccc(CN2CCC3(CC2)C(c2ccccc2)CC(=O)N3C)o1.O=C(O)C(F)(F)F` (centres undefined) the “Percent Effect” value was 104.4%. `Fc1cnccc1CN1CCCC2(CCN(c3ncccn3)CC2)C1.O=C(O)C(F)(F)F` was tested, and the “Percent Effect” value was -3.022%. With `COc1cc(F)c(-n2cnc(CCNC(C)=O)c2)cc1F` the “Percent Effect” value was -17.55%. With `Cc1nnc2n1CCN(Cc1csc(-c3cnn(C)c3)n1)C2` the “Percent Effect” value was -23.78%. For `CCOCC1CN(C(=O)COc2ccccc2)Cc2cn(C)nc21` (centres undefined), the “Percent Effect” value was -5.674%. For `COc1ccccc1C1(O)CCCN(C(=O)c2csc(C(C)=O)c2)C1` (centres undefined), the “Percent Effect” value was 80.49%. `Cc1nnsc1CN1C[C@@H]2CC[C@H](C1)N(Cc1c(C)noc1C)C2=O` was tested, and the “Percent Effect” value was 10.64%. With `COc1ccc(OCCNC(=O)c2ccc3c(=O)[nH][nH]c(=O)c3c2)cc1` the “Percent Effect” value was 4.909%. In the case of `CNc1nc(N2CCN(Cc3ccsc3)C(CCO)C2)nc2c1CCC2` (centres undefined), the “Percent Effect” value is reported as -11.96%. For `CSCC(C)(O)CNc1cccc(F)c1C#N` (centres undefined), the “Percent Effect” value was -5.996%. In the case of `CS(=O)(=O)N1CCN(CC(O)COc2ccc(F)cc2)CC1` (centres undefined), the “Percent Effect” value is reported as -6.942%. For `CN1CCCC(CNS(=O)(=O)N2CCc3ccccc3C2)C1` (centres undefined), the “Percent Effect” value was 2.763%. In the case of `O=C1NCCCc2[nH]c(-c3nc(C4CC4)no3)nc21`, the “Percent Effect” value is reported as -6.286%. For `Cc1nc(C)n(CC2CCCN(CC3CCCCC3)C2)n1` (centres undefined), the “Percent Effect” value was 104.8%. For `NC(=O)c1noc(Cn2ccc3ccccc3c2=O)n1`, the “Percent Effect” value was -17.09%. `COc1ccc(CNC(=O)NC2CCC(O)CC2)c(C(F)(F)F)c1` (centres undefined) was tested, and the “Percent Effect” value was 20.35%. For `COc1ccc(-c2nccn2C[C@@H]2CCCN3CCCC[C@H]23)cc1`, the “Percent Effect” value was -24.08%. With `O=C(O)C(F)(F)F.O=C1COC2(CCN(Cc3ccc(F)cc3)CC2)CN1` the “Percent Effect” value was 10.25%. For `CN(CC(=O)N1CCCC1Cn1cccn1)C1CC1` (centres undefined), the “Percent Effect” value was -6.628%. `COCCc1ncc(-c2c(C#N)c(N)nc3c2CCc2[nH]ccc2-3)cn1` was tested, and the “Percent Effect” value was -13.87%. In the case of `CN(Cc1nc(C2CC2)no1)C1CCCN(c2cccnn2)C1` (centres undefined), the “Percent Effect” value is reported as -5.639%.

Reference: ChEMBL document CHEMBL3988442, “University of Dundee, Small-Polar-MMV Screening Library” (2021)
